Among the data in PubChem BioAssay (NCI) are growth values, retold here.

Holding throughout (assay): NCI-60 one-dose screen, 48 h (100 = growth as untreated, 0 = no growth, -100 = all killed)
Test [1] deals with NCI-H322M lung. Conditions: 10 µM unless noted.
The test system of test [2] is NCI-H522 lung. As to conditions: 10 µM unless noted.
For test [3], the system named is COLO 205 colon. As to conditions: 10 µM.
Test [4] has as its system K-562 leukemia. As to conditions: 10 µM unless noted.
Test [5] deals with U251 CNS. Conditions: 10 µM unless noted.
Test [6] deals with LOX IMVI melanoma. As to conditions: 10 µM unless noted.
The test system of test [7] is EKVX NSCLC. Conditions: 10 µM unless noted.
Test [8] relates to CAKI-1 renal. Conditions: 10 µM unless noted.
Test [9] deals with CCRF-CEM leukemia. As to conditions: 10 µM unless noted.
Test [10] concerns MOLT-4 leukemia. As to conditions: 10 µM.
The subject of test [11] is SK-OV-3 ovarian. As to conditions: 10 µM unless noted.
Test [12] relates to IGROV1 ovarian. As to conditions: 10 µM.
The subject of test [13] is HS 578T breast. Conditions: 10 µM unless noted.
For test [14], the system named is BT-549 breast. Conditions: 10 µM.
For test [15], the system named is SW-620 colon. Conditions: 10 µM unless noted.
In test [16] the test system is HCT-116 colon. Conditions: 10 µM unless noted.
In test [17] the test system is HOP-92 NSCLC. Conditions: 10 µM unless noted.
Test [18] relates to SR leukemia. As to conditions: 10 µM.
Test [19] deals with TK-10 renal. As to conditions: 10 µM unless noted.

This is part of a sample that, as a whole, favours compounds with a hit. Of some 83,000 tested, about 20% had one in any assay.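 Interpretation: 100, growth as untreated; towards 0, rising growth inhibition; 0, no net growth; 0 to -100, cell death. Compounds scoring below 10 were considered active.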 Values without a mark were called inactive. Activity calls are given as the source filed them.

With `O=C(CF)N(O)c1ccc(/C=C/c2ccccc2)cc1`, the growth in [1] is 71.4%; in test [2], 60.6%; in [3], 68.8%; in test [4], 45.4%; in [5] it was 35.6%; in test [6], 39.8%. Also, the growth in test [7] was 98.5%; in test [8], 11.9%; in [9] it was 13.5%; in test [10] it was 34.9%; in [11], 65.6%; in test [12] it was 40.8%. For the same compound, the growth in test [13] is 99%; in test [14] it was 44.9%; in test [15] it was 56.5%; in [16] it was 11.5%.
Turning to `COc1ccc2c(c1)NC1=C(C(=O)OC1)C2c1cc(OC)c(OC)c(OC)c1` (centres undefined), the growth in test [17] was 5.87% (active); in [2] it was -26.2% (active); in test [3], -48.5% (active); in test [4], 7.31% (active); in [6], 11.9%; in test [7], 53.8%. The growth in [8] was 25.4%; in test [9], 6.76% (active); in [10], 5.82% (active); in test [18], 5.65% (active); in [12], 12%; in test [13], 31%. In addition, the growth in [14] is 7.12% (active); in test [15], 17.9%; in [16] it was 5.07% (active).
For `O=[N+]([O-])c1cc([N+](=O)[O-])c(Cl)c(Cl)c1Cl`, the growth in test [1] is 96.5%; in test [17] it was 2.39% (active); in [2], -86.5% (active); in [3], -82.7% (active); in test [4] it was 13%; in test [5], -79.4% (active). Moreover, the growth was -62.6% (active) in test [6]; 67.4% in test [7]; -99.5% (active) in test [19]; -22.3% (active) in test [9]; 2.06% (active) in [10]; -5% (active) in test [18]. Moreover, the growth in test [11] was 101%; in test [12], 22%; in test [14], 49.8%.
As for `C=CC(=O)NC(O)C(Cl)(Cl)Cl` (centres undefined), the growth was 85% in test [1]; 97.1% in [4]; 102% in [5]; 95.9% in test [19]; 93.5% in test [8]; 83.8% in test [10]. Besides, the growth in test [18] was 90.8%; in test [11], 98.2%; in test [12] it was 98.1%; in [13] it was 120%; in test [14], 97.5%; in test [15] it was 111%. Also, in test [16], the growth is 101%.
Turning to `FC(F)=C(F)c1ccccc1`, the growth in test [1] is 104%; in test [4], 89.2%; in test [5] it was 103%; in [6], 88.6%; in test [19], 89.7%; in test [8], 109%. Further, the growth in test [9] is 80.3%; in test [10], 92.6%; in test [18], 80.4%; in [11], 97.5%; in test [12] it was 99%; in test [14], 96%. In addition, the values for the growth in [15] and in test [16] were 109% and 103%, respectively.
On to `CC12CCC(=O)C=C1C(O)CC1C2CCC2(C)C(O)CCC12` (centres undefined), for which the growth is 98% in [1]; 103% in test [17]; 106% in test [2]; 112% in test [3]; 105% in test [4]; 97.3% in test [5]. Also, the growth in test [6] was 97.2%; in test [7], 107%; in test [19], 104%; in test [8], 102%; in [9], 103%; in test [10], 96.5%. Moreover, the growth was 106% in test [18]; 115% in [11]; 106% in [12]; 104% in test [13]; 117% in [14]; 109% in test [15]. The growth in [16] is 99%.
As to `NC(Cc1ccc2c(c1)OCO2)c1ccc2c(c1)OCO2` (centres undefined), the growth in test [17] was 63.1%; in [2], 97.2%; in test [3], 99.9%; in [4] it was 96.5%; in test [5], 107%; in [6], 99.8%. Further, the growth is 98.2% in test [9]; 107% in test [10]; 83.9% in [18]; 108% in test [11]; 103% in test [13]; 101% in [15]. In test [16], the growth is 95.5%.
Regarding `CC1(C)N=C(N)N=C(N)N1c1ccc(OCCCCNC(=O)c2ccc(S(=O)(=O)F)cc2)c(Cl)c1`, the growth in test [1] is 55.5%; in [3] it was 61.7%; in [4], 16.2%; in [6] it was 25.7%; in test [8], 99.2%; in test [9], 31%. The growth is 57.9% in test [10]; 34.8% in test [18]; 101% in test [11]; 33.7% in [12]; 35.1% in [15]; 25.6% in test [16].
For the compound `OB([O][Hg][c]1ccccc1)[O][Hg][c]1ccccc1`, the growth in test [1] is -22.4% (active); in [4], -32.5% (active); in [5] it was -82.4% (active); in [6] it was -29.2% (active); in test [19], -94.5% (active); in test [8] it was -92.4% (active). In addition, the growth in test [10] is -38.8% (active); in test [18], -15.2% (active); in test [11] it was -62.7% (active); in test [12] it was -54.3% (active); in test [13], -5.59% (active); in test [14], -91.5% (active).
As for `C[CH2][Pb]([CH2]C)([CH2]C)[O]C(=O)COC`, the growth in test [1] is -11.1% (active); in [3] it was -7.82% (active); in [4] it was 0.215% (active); in [5], -12.1% (active); in test [6], -20.8% (active); in test [8], -10.3% (active). The growth was -37.7% (active) in [10]; -3.94% (active) in [11]; -13% (active) in test [12]; -2.8% (active) in [13]; -18.8% (active) in test [14]; -29.7% (active) in test [16].
Turning to `O=C(N/N=C/c1ccc(N(CCCl)CCCl)cc1)c1cc(=O)[nH]c(=O)[nH]1`, the growth in test [1] is 92.9%; in [2], 96.7%; in test [5] it was 98.2%; in test [6], 93.4%; in [7] it was 115%; in [19] it was 109%. In addition, the growth is 53.2% in test [8]; 66.5% in test [9]; 83.9% in [12]; 105% in test [13]; 96.8% in test [14]; 108% in [15]. The growth in test [16] was 90.7%.
